Experimental data as given in publication PMC7862700, “An all-to-all approach to the identification of sequence-specific readers for epigenetic DNA modifications on cytosine”.

Key:
Assay in all cases: DAPPL (digital affinity profiling via proximity ligation, sequencing); 10 mM Tris-HCl pH 7.5, 50 mM NaCl, 1 mM DTT, 4% glycerol, room temperature, 30 min; GST-TFs on glutathione beads, 16-mer random dsDNA library, 0.1% formaldehyde crosslink after washing; high values mean tight binding
Conditions in all cases: protein: recombinant; tags: N-terminal GST; dsDNA, one strand shown
GABPA = molecular target: T1, GABPA (Homo sapiens, UniProt Q06546 1-454)
T1 sequence: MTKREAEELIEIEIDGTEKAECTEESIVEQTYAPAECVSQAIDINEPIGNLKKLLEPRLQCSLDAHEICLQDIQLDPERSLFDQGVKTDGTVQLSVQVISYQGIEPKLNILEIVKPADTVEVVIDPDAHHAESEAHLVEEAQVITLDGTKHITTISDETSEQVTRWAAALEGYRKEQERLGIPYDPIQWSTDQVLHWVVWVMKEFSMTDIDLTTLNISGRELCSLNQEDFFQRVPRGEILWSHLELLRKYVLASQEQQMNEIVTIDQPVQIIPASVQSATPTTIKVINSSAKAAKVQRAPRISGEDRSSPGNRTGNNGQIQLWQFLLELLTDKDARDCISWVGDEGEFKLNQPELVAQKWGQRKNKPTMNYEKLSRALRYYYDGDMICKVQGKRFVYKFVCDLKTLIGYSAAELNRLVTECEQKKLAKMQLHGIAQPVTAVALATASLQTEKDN
In short: (§1)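 GST fusions of human transcription factors were expressed in yeast and captured with glutathione beads. Once given DNA barcodes and pooled alongside a tag-only sample, they were incubated for 30 min at room temperature with 200 nmole of a random double-stranded 16-mer DNA library in Tris/NaCl/DTT/glycerol buffer, then washed, crosslinked (0.1% formaldehyde), proximity-ligated, PCR-amplified and sequenced on an Illumina NextSeq500. The binding signal of each hexamer is its read frequency for a factor divided by its frequency for the tag-only sample.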

ERG = molecular target: T2, ERG (Homo sapiens, UniProt P11308 1-479)
T2 sequence: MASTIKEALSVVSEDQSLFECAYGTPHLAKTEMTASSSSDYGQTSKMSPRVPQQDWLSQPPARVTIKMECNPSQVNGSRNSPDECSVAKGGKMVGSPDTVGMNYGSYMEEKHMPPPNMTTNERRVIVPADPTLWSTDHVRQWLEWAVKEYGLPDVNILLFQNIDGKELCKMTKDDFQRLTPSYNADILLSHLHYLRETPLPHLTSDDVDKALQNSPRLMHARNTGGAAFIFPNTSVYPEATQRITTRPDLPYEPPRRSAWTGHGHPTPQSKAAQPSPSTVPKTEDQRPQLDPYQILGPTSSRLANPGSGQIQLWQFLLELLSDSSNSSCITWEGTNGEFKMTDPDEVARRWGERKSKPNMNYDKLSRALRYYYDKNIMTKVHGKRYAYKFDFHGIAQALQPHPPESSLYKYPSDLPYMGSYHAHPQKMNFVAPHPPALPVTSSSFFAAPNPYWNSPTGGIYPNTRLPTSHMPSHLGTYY
In short: as §1

ELF1 = ELF1 (Homo sapiens, UniProt P32519 1-619)
Sequence of ELF1 (P32519 whole entry): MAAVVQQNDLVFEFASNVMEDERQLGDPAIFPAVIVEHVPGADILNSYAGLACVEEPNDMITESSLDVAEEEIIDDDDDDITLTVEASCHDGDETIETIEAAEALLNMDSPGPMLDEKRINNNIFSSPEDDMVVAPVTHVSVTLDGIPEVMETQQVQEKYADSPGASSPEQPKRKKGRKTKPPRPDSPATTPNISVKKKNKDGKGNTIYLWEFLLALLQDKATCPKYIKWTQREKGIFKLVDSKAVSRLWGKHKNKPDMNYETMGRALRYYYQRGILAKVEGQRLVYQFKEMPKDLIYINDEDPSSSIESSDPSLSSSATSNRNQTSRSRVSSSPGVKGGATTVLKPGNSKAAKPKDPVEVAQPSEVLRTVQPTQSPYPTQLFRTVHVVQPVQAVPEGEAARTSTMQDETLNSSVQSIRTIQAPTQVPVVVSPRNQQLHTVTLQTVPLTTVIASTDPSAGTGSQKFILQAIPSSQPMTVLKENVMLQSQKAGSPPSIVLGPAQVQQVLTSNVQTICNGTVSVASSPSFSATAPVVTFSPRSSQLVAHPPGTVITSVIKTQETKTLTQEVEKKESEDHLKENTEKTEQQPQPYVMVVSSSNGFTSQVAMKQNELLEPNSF
In short: as §1

EHF = molecular target: T3, EHF (Homo sapiens, UniProt Q9NZC4 1-300)
T3 sequence: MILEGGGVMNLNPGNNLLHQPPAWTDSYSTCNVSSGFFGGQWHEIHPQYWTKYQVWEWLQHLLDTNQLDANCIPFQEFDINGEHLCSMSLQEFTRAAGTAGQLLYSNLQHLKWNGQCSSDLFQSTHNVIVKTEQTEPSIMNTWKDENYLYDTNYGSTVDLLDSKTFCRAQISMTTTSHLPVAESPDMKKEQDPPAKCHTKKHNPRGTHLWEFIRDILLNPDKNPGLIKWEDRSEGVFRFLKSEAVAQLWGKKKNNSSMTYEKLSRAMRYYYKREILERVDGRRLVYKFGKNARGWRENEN
In short: as §1

SPIC = molecular target: T4, SPIC (Homo sapiens, UniProt Q8N5J4 1-248)
T4 sequence: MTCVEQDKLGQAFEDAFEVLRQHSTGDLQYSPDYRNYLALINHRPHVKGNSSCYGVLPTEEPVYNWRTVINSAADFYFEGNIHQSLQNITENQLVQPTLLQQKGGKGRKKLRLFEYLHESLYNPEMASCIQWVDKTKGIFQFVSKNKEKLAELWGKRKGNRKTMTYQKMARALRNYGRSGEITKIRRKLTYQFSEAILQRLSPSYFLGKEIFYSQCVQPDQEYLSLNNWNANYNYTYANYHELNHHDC
In short: as §1

ELF4 = ELF4 (Homo sapiens, UniProt Q99607 1-663)
Sequence of ELF4 (Q99607 whole entry): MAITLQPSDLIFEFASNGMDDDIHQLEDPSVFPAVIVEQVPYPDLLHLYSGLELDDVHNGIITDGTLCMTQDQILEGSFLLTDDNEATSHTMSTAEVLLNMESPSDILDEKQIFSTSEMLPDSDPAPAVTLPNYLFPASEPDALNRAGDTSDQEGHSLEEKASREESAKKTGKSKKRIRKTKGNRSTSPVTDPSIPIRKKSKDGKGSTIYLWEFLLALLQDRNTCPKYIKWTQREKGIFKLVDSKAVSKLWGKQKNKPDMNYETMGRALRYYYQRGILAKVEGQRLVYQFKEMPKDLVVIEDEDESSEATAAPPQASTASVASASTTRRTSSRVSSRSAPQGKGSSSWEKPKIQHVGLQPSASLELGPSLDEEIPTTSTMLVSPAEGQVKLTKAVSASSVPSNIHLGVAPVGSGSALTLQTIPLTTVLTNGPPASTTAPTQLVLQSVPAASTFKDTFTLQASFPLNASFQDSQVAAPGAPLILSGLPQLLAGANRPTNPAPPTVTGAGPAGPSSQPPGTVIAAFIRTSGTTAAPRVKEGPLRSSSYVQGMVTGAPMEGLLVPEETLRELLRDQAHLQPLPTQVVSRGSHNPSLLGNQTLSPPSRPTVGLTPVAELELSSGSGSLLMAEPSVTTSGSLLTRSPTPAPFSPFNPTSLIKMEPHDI
In short: as §1

ELK4 = molecular target: T5, ELK4 (Homo sapiens, UniProt P28324-2 1-405)
T5 sequence: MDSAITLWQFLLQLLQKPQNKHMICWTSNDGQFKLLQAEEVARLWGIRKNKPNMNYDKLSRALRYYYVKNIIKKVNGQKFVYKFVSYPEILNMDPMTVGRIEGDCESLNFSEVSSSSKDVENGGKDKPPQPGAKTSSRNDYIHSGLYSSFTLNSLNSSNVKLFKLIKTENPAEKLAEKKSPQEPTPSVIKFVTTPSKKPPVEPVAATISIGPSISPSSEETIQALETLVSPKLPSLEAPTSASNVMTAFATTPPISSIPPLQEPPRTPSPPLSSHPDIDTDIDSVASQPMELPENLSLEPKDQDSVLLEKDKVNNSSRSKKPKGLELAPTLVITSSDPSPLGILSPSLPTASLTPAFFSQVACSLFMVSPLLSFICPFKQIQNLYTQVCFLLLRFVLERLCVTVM
In short: as §1

ELF3 = molecular target: T6, ELF3 (Homo sapiens, UniProt P78545 1-371)
T6 sequence: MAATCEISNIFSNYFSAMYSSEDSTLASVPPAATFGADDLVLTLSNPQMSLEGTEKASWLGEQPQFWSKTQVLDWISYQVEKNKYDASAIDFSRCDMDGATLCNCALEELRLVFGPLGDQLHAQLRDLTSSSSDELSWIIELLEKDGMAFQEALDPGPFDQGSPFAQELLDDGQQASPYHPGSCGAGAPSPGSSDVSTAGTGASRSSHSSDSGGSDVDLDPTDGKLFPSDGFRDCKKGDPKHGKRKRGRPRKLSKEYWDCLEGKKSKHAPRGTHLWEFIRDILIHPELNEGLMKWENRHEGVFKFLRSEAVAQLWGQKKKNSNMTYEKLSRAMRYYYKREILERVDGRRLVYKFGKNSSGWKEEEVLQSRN
In short: as §1

ETV3L = molecular target: T7, ETV3L (Homo sapiens, UniProt Q6ZN32 1-361)
T7 sequence: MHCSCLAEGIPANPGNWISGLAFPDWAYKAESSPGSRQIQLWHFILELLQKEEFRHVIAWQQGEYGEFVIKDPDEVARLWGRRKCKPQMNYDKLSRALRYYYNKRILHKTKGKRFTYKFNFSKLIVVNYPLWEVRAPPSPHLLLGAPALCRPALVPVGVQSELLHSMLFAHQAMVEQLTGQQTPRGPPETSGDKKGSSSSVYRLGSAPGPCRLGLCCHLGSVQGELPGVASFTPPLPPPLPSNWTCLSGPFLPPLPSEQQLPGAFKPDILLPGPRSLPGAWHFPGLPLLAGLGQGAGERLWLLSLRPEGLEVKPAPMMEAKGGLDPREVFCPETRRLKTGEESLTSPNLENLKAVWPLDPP
In short: as §1

ETS2 = molecular target: T8, ETS2 (Homo sapiens, UniProt P15036 1-469)
T8 sequence: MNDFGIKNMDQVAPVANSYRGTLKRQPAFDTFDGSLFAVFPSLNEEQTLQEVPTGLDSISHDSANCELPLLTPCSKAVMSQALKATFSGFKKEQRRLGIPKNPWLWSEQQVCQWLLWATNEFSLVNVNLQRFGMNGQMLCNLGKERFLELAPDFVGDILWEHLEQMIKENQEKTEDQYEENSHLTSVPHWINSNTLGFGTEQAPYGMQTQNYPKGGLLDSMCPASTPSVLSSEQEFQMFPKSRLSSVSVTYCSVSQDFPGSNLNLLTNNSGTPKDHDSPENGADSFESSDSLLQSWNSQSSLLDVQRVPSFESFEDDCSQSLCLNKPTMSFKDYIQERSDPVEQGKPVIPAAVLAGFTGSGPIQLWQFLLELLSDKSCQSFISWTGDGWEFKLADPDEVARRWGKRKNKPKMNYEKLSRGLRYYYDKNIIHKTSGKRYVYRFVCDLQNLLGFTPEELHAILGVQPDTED
In short: as §1

SPDEF = molecular target: T9, SPDEF (Homo sapiens, UniProt O95238 1-335)
T9 sequence: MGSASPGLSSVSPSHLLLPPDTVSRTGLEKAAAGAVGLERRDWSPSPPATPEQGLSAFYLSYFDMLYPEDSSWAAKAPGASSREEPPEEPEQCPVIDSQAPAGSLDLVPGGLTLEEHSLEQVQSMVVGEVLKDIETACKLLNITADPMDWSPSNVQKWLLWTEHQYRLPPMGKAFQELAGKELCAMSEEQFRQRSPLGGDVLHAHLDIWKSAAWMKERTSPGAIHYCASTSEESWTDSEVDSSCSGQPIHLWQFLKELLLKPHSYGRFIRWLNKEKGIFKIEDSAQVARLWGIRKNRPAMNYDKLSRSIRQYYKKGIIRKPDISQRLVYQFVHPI
In short: as §1

ETV7 = molecular target: T10, ETV7 (Homo sapiens, UniProt Q9Y603 1-341)
T10 sequence: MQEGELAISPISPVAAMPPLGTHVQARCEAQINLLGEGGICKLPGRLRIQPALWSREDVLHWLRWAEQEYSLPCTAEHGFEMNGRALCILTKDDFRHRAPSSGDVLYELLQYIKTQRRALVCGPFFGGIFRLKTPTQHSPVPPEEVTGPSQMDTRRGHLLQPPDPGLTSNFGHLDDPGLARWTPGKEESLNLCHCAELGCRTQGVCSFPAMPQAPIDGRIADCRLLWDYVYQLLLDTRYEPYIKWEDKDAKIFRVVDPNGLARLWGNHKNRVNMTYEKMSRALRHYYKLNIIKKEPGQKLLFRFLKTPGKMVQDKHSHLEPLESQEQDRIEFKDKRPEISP
In short: as §1

ETV3 = molecular target: T11, ETV3 (Homo sapiens, UniProt P41162-2 1-143)
T11 sequence: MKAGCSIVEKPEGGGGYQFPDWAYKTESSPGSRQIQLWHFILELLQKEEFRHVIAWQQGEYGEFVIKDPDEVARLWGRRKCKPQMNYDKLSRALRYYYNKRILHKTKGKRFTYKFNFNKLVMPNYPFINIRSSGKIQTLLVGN
In short: as §1

ETV6 = ETV6 (Homo sapiens, UniProt P41212 1-452)
Sequence of ETV6 (P41212 whole entry): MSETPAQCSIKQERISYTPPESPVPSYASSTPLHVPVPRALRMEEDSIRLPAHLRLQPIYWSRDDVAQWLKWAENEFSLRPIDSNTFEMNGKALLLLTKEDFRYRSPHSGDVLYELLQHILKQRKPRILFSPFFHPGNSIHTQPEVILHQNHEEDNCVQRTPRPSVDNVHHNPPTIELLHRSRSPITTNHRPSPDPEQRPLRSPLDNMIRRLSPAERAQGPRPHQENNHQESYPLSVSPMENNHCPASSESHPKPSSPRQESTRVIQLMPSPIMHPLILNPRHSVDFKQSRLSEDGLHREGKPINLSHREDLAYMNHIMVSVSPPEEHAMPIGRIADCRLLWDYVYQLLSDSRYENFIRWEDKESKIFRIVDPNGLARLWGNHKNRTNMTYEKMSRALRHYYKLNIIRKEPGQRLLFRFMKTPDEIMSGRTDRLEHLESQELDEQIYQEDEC
In short: as §1

CATGCG
binding signal (GABPA): 1.06 fold enrichment (6-mer frequency, TF over GST control)
binding signal (ERG): 1.03 fold enrichment (6-mer frequency, TF over GST control)
binding signal (ELF1): 1.07 fold enrichment (6-mer frequency, TF over GST control)
binding signal (EHF): 1.06 fold enrichment (6-mer frequency, TF over GST control)
binding signal (SPIC): 1 fold enrichment (6-mer frequency, TF over GST control)
binding signal (ELF4): 1.02 fold enrichment (6-mer frequency, TF over GST control)
binding signal (ELK4): 1.11 fold enrichment (6-mer frequency, TF over GST control)
binding signal (ELF3): 1.29 fold enrichment (6-mer frequency, TF over GST control)
binding signal (ETV3L): 1.01 fold enrichment (6-mer frequency, TF over GST control)
binding signal (ETS2): 1 fold enrichment (6-mer frequency, TF over GST control)
binding signal (SPDEF): 1.01 fold enrichment (6-mer frequency, TF over GST control)
binding signal (ETV7): 1.21 fold enrichment (6-mer frequency, TF over GST control)
binding signal (ETV3): 1.03 fold enrichment (6-mer frequency, TF over GST control)
binding signal (ETV6): 1.16 fold enrichment (6-mer frequency, TF over GST control)
